# The list is not random: actives were taken first. Their share in the collection is about 1.2%.
# GALR2 agonist: GALR2 receptor agonists, primary screen, cell-based; Galanin receptor type 2 (Homo sapiens), O43603; GALR2-expressing cells, agonist activation read-out; activation, % (concentration not given with the values); 0.48% of 140,000 active; in the data active means activation above about 5%, passing the limit was not always enough
# S1P2 blocker: human S1P2 receptor antagonists, primary screen, cell-based; cell-based S1P2 antagonist assay, inhibition at 5 uM; inhibition, % at 5 µM; AID 736, 2007; Sphingosine 1-phosphate receptor 2 (Homo sapiens), O95136; 0.21% of 97,000 active; in the data active means inhibition above about 45%;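 further: CRE beta-lactamase reporter cells expressing human S1P2 stimulated with S1P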
# Target sequence (O95136 whole entry, looked up): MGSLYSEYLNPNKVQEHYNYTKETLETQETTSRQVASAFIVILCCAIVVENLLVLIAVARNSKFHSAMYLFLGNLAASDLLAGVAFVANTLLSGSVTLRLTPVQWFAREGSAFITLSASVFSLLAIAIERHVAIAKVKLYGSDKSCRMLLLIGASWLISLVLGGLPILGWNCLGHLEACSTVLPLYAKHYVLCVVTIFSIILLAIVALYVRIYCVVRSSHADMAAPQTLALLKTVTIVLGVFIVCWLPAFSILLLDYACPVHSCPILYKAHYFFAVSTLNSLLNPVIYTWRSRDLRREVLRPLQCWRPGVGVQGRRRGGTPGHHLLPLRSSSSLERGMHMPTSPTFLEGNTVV
# GALR2 antag: GALR2 antagonists in receptor-expressing cells, primary screen. antagonist mode. inhibition, % at 4 µM. 0.39% of 140,000 active. AID 828, 2007;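 further: cells stimulated with galanin 1-16 at roughly its EC80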
# S1P2 ag: S1P2 receptor agonists, primary screen, cell-based; S1P2-expressing cell line, agonist reporter read-out; activation, % at 4.5 µM; 0.46% of 97,000 active; AID 729, 2007; in the data active means activation above about 16%
# GALR2 blk conf: GALR2 antagonists, retest of hits, confirmation, cell-based. 60% of 480 active. shares compounds with GALR2 antag. GALR2-expressing cells, antagonist mode, inhibition. inhibition, % at 4 µM;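 further: cells stimulated with galanin at about its EC80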
# BLA inh counter: inhibitors of NFAT-driven beta-lactamase reporter, confirmation, counter-screen for GALR2 antagonist project, CHO NFAT-bla cells, FRET readout; inhibition, % at 4.2 µM; shares compounds with GALR2 antag; thapsigargin-stimulated; 36% of 480 active;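 active means inhibition above the mean inhibition across tested compounds plus 3 SD, cut at about 27% in these data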
# Hits are given with their value; - = inactive; . = not tested or not shown. Unless noted, no stated cut-off is given here; in the data, active means inhibition above about 27%; inactive means the rest.
SMILES,GALR2 agonist,S1P2 blocker,GALR2 antag,S1P2 ag,GALR2 blk conf,BLA inh counter
COC(=O)C[C@]1(C(=O)OC)CN(C#N)N(c2ccc(Cl)cc2)C12c1ccccc1-c1ccccc12,-,-,40,-,44,32
Cc1ccccc1-n1c(O)c(C=Nc2ccc(N(C)C)cc2)c(=O)[nH]c1=O,-,-,-,-,.,.
O=C(N/N=C1/CN2CCC1CC2)c1cc2ccccc2cc1O,-,-,-,-,.,.
CN1C2CCC1/C(=C/c1ccccn1)C(=O)/C2=C\c1ccccn1,-,.,102,.,102,105
CN[C@H]1C[C@H]2O[C@@](C)([C@H]1OC)n1c3ccccc3c3c4c(c5c6ccccc6n2c5c31)C(=O)NC4,-,.,104,.,105,108
